The inhibition is the drop in the measured response relative to a control, in per cent.

The campaign covered roughly 330,000 compounds. About 1,900 (0.58%) were called active. Roughly 4% stayed inconclusive and do not appear here. These entries were drawn from the full list. Measured potencies and affinities stand elsewhere. Unmarked numbers belong to inactive results. Cut-off read from the data, not from the text of the source: inconclusive = inhibition above about 70% without an active follow-up result; inactive = below that.

The test is described as follows: M. tuberculosis growth inhibition, HTS (AID 449762).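 Note: bacterial growth assessed after seven days of incubation.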 Particulars: M. tuberculosis H37Rv growth inhibition, 7H9 media; at 25 µM; active compounds read high.
With `O=C(COC(=O)c1ccccc1)Nc1cc(S(=O)(=O)N2CCCCCC2)ccc1Cl`, the inhibition was -13%.

For `CCN1C(=O)[C@@H]2[C@@H](c3ccc(-c4ccc(C(C)=O)cc4)c(OC)c3)N3CCC[C@@]3(C(=O)OC)[C@@H]2C1=O`, the inhibition was 18.4%. `CC(=O)C[C@H](O)CC(=O)[C@H]1OC(=O)CCCCCCc2ccccc21`: the inhibition was 4.94%. As for `CC1(C)CC(=O)C2=C(C1)Nc1ccccc1[S@]2=O`, the inhibition is 1.12%. Regarding `COc1ccc(C2=NCCc3cc(OC)c(OC)cc32)cc1OC`, the inhibition is 4.26%. Consider `OCC1(Cc2ccccc2Cl)CCN(C/C=C/c2ccccc2)CC1`, for which the inhibition was 2.72%. For `COc1ccc(CC2(CO)CCN(C/C=C/c3ccccc3OC)CC2)cc1`, the inhibition was 50.6%. As for `Cc1ccc(-n2nc(CC#N)c(C#N)c2N)cc1Cl`, the inhibition was -3.34%. Under `O=Nc1c(O)[nH]c2ccc(F)cc12` stands -7.36%. With `Cc1ccc2[nH]c(O)c(N=O)c2c1` the figure was -3.5%.

On to `O=C(CSc1cccc[n+]1[O-])Nc1cccc(Oc2ccccc2)c1`, for which the inhibition is 2.29%. For `O=C(C1CC(=O)N(c2ccc3c(c2)OCCO3)C1)N1CCN(Cc2ccccc2F)CC1` (centres undefined), the inhibition is -2.42%. For `COc1cccc2sc3ccc(C#CC4(O)CCCCC4)cc3c(=O)c12`, the inhibition was 47.6%.

On to `COc1cccc2sc3ccc(C#Cc4ccc(N)cc4)cc3c(=O)c12`, for which the inhibition was 39.9%. On to `COc1ccc(S(=O)(=O)Cc2ccc(C(=O)N3CCN(C4CCCCC4)CC3)o2)cc1`, for which the inhibition is -3.99%.

As for `COc1ccc(NC(=O)c2ccc(CNc3c(NC4CCCCC4)c(=O)c3=O)cc2)c(OC)c1`, the inhibition was -5.88%. Under `CCOc1ccccc1NC(=O)c1ccccc1N(C)S(C)(=O)=O` stands -4.2%; under `COc1ccc(C2C(C#N)=C(N)N(N(C)C)C3=C2C(=O)CC(C)(C)C3)cc1OC` (centres undefined), 7.78%; under `COc1ccc(C2C(C#N)=C(N)N(Nc3ccccc3)C3=C2C(=O)CC(C)(C)C3)cc1C` (centres undefined), -5.96%. Take `CSc1ccccc1OCc1cc(C(=O)NC(C)CCn2cccn2)no1` (centres undefined): the inhibition is -15.6%.

On to `Cc1cc(C)n(C(=O)c2ccc([N+](=O)[O-])cc2Cl)n1`, for which the inhibition is 5.54%. On to `Cc1cc(C)n(C(=O)c2ccc([N+](=O)[O-])cc2N)n1`, for which the inhibition is -4%.

As to `Cc1nc([N+](=O)[O-])cn1CC(=O)c1ccc(Br)cc1`, the inhibition is 4.4%.

Turning to `CC(C)C(=O)c1cn(CC(=O)NCc2ccc3c(c2)OCO3)c2ccccc12`, the inhibition is -5.3%.

Turning to `CS(=O)(=O)n1nc(-c2cccnc2)nc1NCc1ccccc1`, the inhibition is 0.47%. Regarding `CC(=O)n1nc(-c2ccccc2)nc1NCc1ccc(N(C)C)cc1`, the inhibition was 0.39%.

For `CCN(CC)CC(=O)NCC1(c2ccccc2)CCCC1`, the inhibition is -3.12%. Under `O=C(O)C1C2C=CC(C2)C1C(=O)Nc1ccc(C(=O)N2CCCCC2)cc1` (centres undefined) stands 1.87%. With `CCOC(=O)C(=O)N=Nc1c(O)n(C)c2ccccc12`, the inhibition is 1.87%. On to `COc1cccc(N=Nc2c(=O)[nH]n3c(C)cc(C)nc23)c1`, for which the inhibition is 0.98%. Take `Cc1cc(C)n2[nH]c(=O)c(N=Nc3ccccc3)c2n1`: the inhibition is 4.19%. With `Cc1c(C(=O)N2CCN(C(=O)c3ccccc3)CC2)oc2ccc(F)cc12` the figure was -0.86%; with `COc1ccc(/C=C/C(=O)c2oc3ccc(F)cc3c2C)cc1`, 10.9%; with `CC(=O)c1ccc(OCC(=O)Nc2cccc(S(=O)(=O)N3CCCC3)c2)cc1`, -6.55%. In the case of `O=C(COC(=O)c1cccs1)NCc1ccco1`, the inhibition is -0.65%. Under `COc1cc(NC(=O)c2cccs2)c(C(=O)OCC(=O)NCc2ccccc2)cc1OC` stands -0.2%. In the case of `COc1cccc(CN(C)C(=O)c2ccc3c(=O)n4c(nc3c2)CCC4)c1OC`, the inhibition was 1.09%. With `COc1ccc(COC(=O)c2ccc3c(=O)n4c(nc3c2)CCC4)cc1F`, the inhibition is 3.8%. With `C[C@H](NC(=O)C1CCN(S(=O)(=O)c2ccccc2)CC1)C(=O)NCc1ccc(Cl)cc1Cl` the figure was -1.33%; with `O/C(=C\Sc1nnc(Cc2ccccc2)o1)c1ccc(Br)cc1`, 8.01%. Under `O/C(=C\Sc1nnc(Cc2ccccc2)o1)c1ccc(F)cc1` stands 7.63%; under `CCC(C)(C)NC(=O)C(c1ccncc1)N(C(=O)c1sc(C)nc1C)c1ccc(C)cc1` (centres undefined), 3.84%. On to `COc1cc(/C=N\NC(=O)c2ccc(Cl)cc2)ccc1Oc1ccc([N+](=O)[O-])cn1`, for which the inhibition is -6.52%.

Turning to `Cc1cccc(-n2c(N)c(-c3nc4ccccc4n3C)c3nc4ccccc4nc32)c1`, the inhibition is 1.57%. As to `Cc1nc2ccccc2n1CCc1ccccc1`, the inhibition is -2.95%. As to `CNC(=O)CS(=O)(=O)CC(=O)Nc1cc(OC(C)C)c(Cl)cc1Cl`, the inhibition is -5.55%.

In the case of `O=C(OC(C(=O)Nc1ccc(Cl)c(C(F)(F)F)c1)c1ccccc1)C1=COCCO1` (centres undefined), the inhibition was 45.5%.

For `COC(=O)CCC(=O)Nc1nccs1`, the inhibition is 5.49%.

For the compound `O=C(Cc1ccccc1)Nc1nccs1`, the inhibition is -6.19%.

Take `CCn1c(SCC(=O)Nc2nc(C)c(C)s2)nnc1-c1cccnc1`: the inhibition was -1.86%. For the compound `CC1=NC(C(F)(F)F)(C(F)(F)F)C(C#N)=C(C)N1`, the inhibition is -4.27%. Under `C=CCn1cccc(C(=O)Nc2ccc(SC)cc2)c1=O` stands -0.65%; under `O=C(c1cccc(Cl)c1)c1nn(-c2ccccc2)c(=O)cc1C(F)(F)F`, -1.58%; under `O=C(c1ccccc1)c1nn(-c2ccccc2)c(=O)cc1C(F)(F)F`, 13.9%. Take `CCCCNC(=O)c1c(C)cc(=O)oc1C`: the inhibition was -6.73%. For `Clc1cccc(Cl)c1C1Nc2cccc3cccc(c23)N1`, the inhibition is 14.4%. Turning to `Oc1ccccc1C1Nc2cccc3cccc(c23)N1`, the inhibition is 6.02%. For `O=C(CSc1nnnn1-c1ccc(F)cc1F)Nc1ccccc1F`, the inhibition is -0.25%. On to `CC(=O)NC1=NN(C(C)=O)C(c2ccc(F)cc2)S1` (centres undefined), for which the inhibition is -2.18%. Turning to `Cc1onc(-c2ccccc2)c1C(=O)NCc1cccnc1`, the inhibition was -1.76%. As for `Cc1cc(=O)oc(C)c1C(=O)NCc1cccnc1`, the inhibition is -7.02%. As for `COc1ccc(-c2cc(C(=O)N/N=C(\C)c3cccnc3)c3cc(C)ccc3n2)cc1OC`, the inhibition was -3%. On to `CCc1nnc(NC(=O)c2ccc(S(=O)(=O)N3CCCC3)cc2)s1`, for which the inhibition was -0.36%. On to `O=C(O)CSc1cccc[n+]1[O-]`, for which the inhibition was -0.1%. With `O=C(CSc1cccc[n+]1[O-])N1CCCCCC1`, the inhibition was -7.02%. Consider `CN(C(=O)CSc1cccc[n+]1[O-])c1ccccc1`, for which the inhibition is -7.05%. On to `[O-][n+]1ccccc1SCc1ccccc1`, for which the inhibition is -3.14%. For `CN(C(=O)CS(=O)(=O)c1cn(CC(=O)N2CCCCC2)c2ccccc12)c1ccccc1`, the inhibition is -2.32%. Turning to `O=C(O)C1(P(=O)(c2ccccc2)c2ccccc2)CCCC1`, the inhibition is 0.37%. Regarding `CN(C)CCCNC(=S)N(CCCO)Cc1cc2cc3c(cc2[nH]c1=O)OCO3`, the inhibition is 4.05%. Turning to `COc1cc(C(CCN2CCCC2)c2c(OC)cc(OC)c3c(-c4ccccc4)cc(=O)oc23)cc(OC)c1OC` (centres undefined), the inhibition is 56.2%. Consider `COc1ccc(C(CCN2CCN(c3ccccc3)CC2)c2c(OC)cc(OC)c3c(-c4ccccc4)cc(=O)oc23)cc1` (centres undefined), for which the inhibition was -5.41%. With `COc1ccc(N2C(=O)NC(NS(=O)(=O)c3ccccc3)(C(F)(F)F)C2=O)cc1` (centres undefined), the inhibition was -5.61%.

With `CNC(=O)COC(=O)c1cc(=O)[nH]c2ccccc12`, the inhibition is -5.4%.

Turning to `Cc1c2cnn(CC(=O)Nc3cccc(C(F)(F)F)c3)c(=O)c2c(C)n1Cc1ccccc1F`, the inhibition is -1.26%.

For `O=C(CN1CCOc2ccccc21)N1CCCC1`, the inhibition is -8.18%. `O=C(CN1C(=O)COc2ccccc21)N1CCCC1`: the inhibition is -0.99%. As to `CC(C)c1ccc(NC2CCCN(C(=O)CCN3CCOCC3)C2)cc1` (centres undefined), the inhibition was 7.93%.

As for `O=C(Nc1nc(-c2cc(Cl)sc2Cl)cs1)c1ccccc1`, the inhibition is -8.95%. On to `O=C(Nc1nc(-c2cc(Cl)sc2Cl)cs1)c1ccc(Br)s1`, for which the inhibition is 1.67%. For the compound `CCC1CCCCN1C(=O)c1noc(C(C)C)c1[N+](=O)[O-]` (centres undefined), the inhibition was 3.49%. As for `CC12CC3(C)CC(C)(C1)CC(C(N)=O)(C2)C3`, the inhibition was -0.48%.

Consider `COc1ccccc1NC(=O)CSCc1cc(=O)n2ccsc2n1`, for which the inhibition was 3.56%. For the compound `Cc1ccc(C(C)C)c(OCC(O)CNC2CCCC2)c1` (centres undefined), the inhibition is 9.04%. Turning to `CCN(CCNCC(O)COCc1ccc(Cl)cc1)c1cccc(C)c1` (centres undefined), the inhibition was 57%.

For the compound `Cc1ccc(S(=O)(=O)Cc2ccc(C(=O)NCCCN3CCN(C)CC3)o2)cc1`, the inhibition is -20.7%. Turning to `O=C(Cn1c2ccc(F)cc2c2nc3n(c(=O)c21)CCS3)N1CCCC1`, the inhibition is -4.92%.

Consider `CCN(CC)S(=O)(=O)c1cccc(-c2csc(C)n2)c1`, for which the inhibition is -1.32%. In the case of `COc1cc(/C=N\Nc2nncn2N)ccc1OC(C)=O`, the inhibition is -2.67%. Regarding `COc1ccc(/C=N/Nc2nnc(C)n2N)cc1OC`, the inhibition is 54.6%. As for `Cc1cccc(C)c1-n1nnnc1SCSc1nnnn1-c1c(C)cccc1C`, the inhibition was -0.17%. As for `Cc1ccc(C)c(N2C(=O)CC(N3CCN(Cc4ccc5c(c4)OCO5)CC3)C2=O)c1` (centres undefined), the inhibition is -6.64%.

For `O=c1/c(=C\c2ccc(O)cc2)sc2nc(-c3ccccc3)c(-c3ccccc3)n12`, the inhibition was -4.61%. With `CCOC(=O)C1=C(C)N=c2s/c(=C\c3ccc(OCC(=O)O)cc3)c(=O)n2C1c1ccccc1` (centres undefined) the figure was -2.68%.

For the origin of these results see PubChem BioAssay AID449762 (Southern Research Specialized Biocontainment Screening …, 2010).
